Compound activity as filed in PubChem.
DAX1 inh-1 = inhibitors of human orphan nuclear receptor DAX1 (NR0B1) | P51843 | inhibition, % at 6.75 µM | 340,000 tested, 0.99% active | HEK293 Gal4-DAX1 luciferase reporter, luminescence;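 active means inhibition above the mean over all tested compounds plus 3 SD, cut at about 4.2% in these data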;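 further: 0% = DAX1-transfected cells with DMSO and 100% = empty-vector control cells with DMSO; inhibition shows as a rise in luminescence from relieved DAX1 repression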
Target sequence (P51843 207-470 limits assumed): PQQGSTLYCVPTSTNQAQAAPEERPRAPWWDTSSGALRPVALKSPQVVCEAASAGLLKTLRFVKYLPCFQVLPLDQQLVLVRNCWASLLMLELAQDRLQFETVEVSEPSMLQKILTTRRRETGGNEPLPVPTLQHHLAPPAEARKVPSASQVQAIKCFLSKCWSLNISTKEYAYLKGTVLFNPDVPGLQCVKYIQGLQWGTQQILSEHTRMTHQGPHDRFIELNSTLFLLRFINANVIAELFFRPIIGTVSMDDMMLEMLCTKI
hcDAF-12 act = activators of H. contortus DAF-12 nuclear receptor; HEK293 hcDAF-12 lit1-tk-luc reporter, luminescence; 0% DMSO, 100% Δ7-dafachronic acid; AID 652067; activation, % at 6.8 µM; 370,000 tested, 1.4% active;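 active means activation above the mean of all tested compounds plus 3 SD, cut at about 5.5% in these data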;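 further: 100% = response to 3 µM Δ7-dafachronic acid high control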
DAX1 inh-2 = blocks DAX1 repression of SF-1 activated StAR promoter. inhibition, % at 6.8 µM. 370,000 tested, 1.1% active. HEK293T StAR-luciferase reporter, SF-1/DAX-1 repression relief;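 active means inhibition above the mean over all tested compounds plus 3 SD, cut at about 3.6% in these data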;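 further: 0% = DAX-1 cells with DMSO and 100% = cells lacking DAX-1 with DMSO; higher inhibition means more luminescence from relief of DAX-1 repression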
ssDAF-12 act = S. stercoralis DAF-12 activation, primary screen; HEK293 ssDAF-12/GRIP1 lit1-tk-luc reporter, luminescence; % of 3 µM dafachronic acid response; activation, % at 6.8 µM; 370,000 tested, 1% active;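 active means activation above the mean over all tested compounds plus 3 SD, cut at about 0.9% in these data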;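 further: 0% = DMSO-only wells and 100% = 3 µM delta7-dafachronic acid wells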
Wee1 stabilizer = blocks degradation of human Wee1 kinase | P30291 | HeLa Luc-Wee1K328M stability, luciferase luminescence; 100% = proteasome inhibitor MG132 effect | reporter increase, % at 5 µM | 220,000 tested, 1.2% active;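 active means activation above the mean of all tested compounds plus 3 SD, set per screening run, cut at about 8.8% in these data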;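 further: cells exposed to compound for 20 h before luminescence read; 0% = DMSO alone and 100% = MG132 at 30 µM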
hgDAF-12 ag = hgDAF-12 agonism, primary luciferase screen; HEK293 GAL4-hgDAF12 UAS-luciferase reporter, agonist luminescence; normalized to butyrate control; activation, % at 6.8 µM; 370,000 tested, 1.8% active;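 active means activation above a cutoff set at the mean of all screened compounds plus 3 SD, cut at about 10% in these data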;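 further: 0% = DMSO wells and 100% = sodium butyrate wells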
Numbers without * were called inactive; . = no result shown. The list is not random: actives were taken first. Their share in the collection is about 4.6%.

SMILES | DAX1 inh-1 | hcDAF-12 act | DAX1 inh-2 | ssDAF-12 act | Wee1 stabilizer | hgDAF-12 ag
CC(=Nc1ccc(O)cc1)c1sc2ccccc2c1O | 1.1 | 5.2 | 0.1 | 0.4 | 3.5 | 11.6*
CN(CC(=O)Nc1cccc(F)c1)C(=O)c1cn2ccccc2n1 | 0.8 | -1.5 | 0.1 | -0.4 | . | -0.5
Cc1cccc2sc(N(CCN(C)C)C(=O)C3CCN(S(=O)(=O)c4cccs4)CC3)nc12 | -0.4 | 1.0 | -0.6 | -0.6 | . | 0.0
Brc1cccc(-c2nc3c4ccccc4ccn3c2CC2CCCCC2)c1 | . | 5.1 | 2.6 | 0.0 | . | 1.8
C=CCn1c(=S)[nH]c2cc(C(=O)NCCc3ccc(S(N)(=O)=O)cc3)ccc2c1=O | 0.4 | -0.6 | -1.9 | -0.6 | . | -0.2
CC(=O)N1c2ccc(S(=O)(=O)N3CCCC3C(=O)Nc3ccc(C)cc3)cc2CC1C (centres undefined) | -1.6 | -1.6 | -0.7 | -1.5 | . | -4.3
O=C(c1ccc([N+](=O)[O-])cc1)N1CCN(c2ncccn2)CC1 | 0.2 | -0.5 | -0.3 | -0.2 | . | -0.6
COc1ccc(NC(=O)COC(=O)CCc2ccc(S(=O)(=O)N3CCOCC3)cc2)cc1OC | -0.5 | 0.6 | 1.3 | -1.3 | . | 0.5
CC1(C)CC(=O)C(CO)=C(c2cccc3ccccc23)C1=O | 0.1 | -1.0 | -0.1 | -1.3 | . | 2.2
CCCCCNC(=O)C(c1cc2ccccc2o1)n1c(=O)c(-c2cc3ccccc3[nH]2)nc2ccccc21 (centres undefined) | . | 5.6* | 0.4 | -0.2 | . | 4.9
CCN(CC)C1CCN(C(=O)c2cc(COc3ccccc3SC)on2)C1 (centres undefined) | 0.7 | -0.4 | -0.2 | -1.8 | . | 0.2
Cc1nnc(NC(=O)CCC(=O)NCc2ccco2)s1 | 2.2 | -1.4 | 0.4 | -0.5 | 10.0* | -1.1
CN(C)CCNC(=O)C1Cc2c(-c3ccccc3Oc3ccccc3)ccnc2O1 (centres undefined) | . | -2.1 | 0.1 | -1.1 | . | -2.7
Oc1ccc(-c2[nH]ncc2-c2ccc(Br)cc2)c(O)c1 | 6.4* | -0.1 | -0.1 | -0.8 | . | 5.4
COc1cc(/C=N/N=C2/NC(=O)C(CC(=O)O)S2)ccc1OCc1ccc(Cl)cc1 (centres undefined) | 2.9 | 5.4 | 2.8 | -0.9 | 0.1 | 11.6*
O=C(COc1ccccc1)Nc1ccc(-c2nnc(-c3ccco3)o2)cc1 | 0.4 | 6.3* | 0.8 | 0.0 | -2.9 | 8.8
CC(C)C(=O)N1CCCC1(C)C(=O)Nc1ccc(-n2cncn2)cc1 (centres undefined) | . | 1.4 | 1.5 | -0.5 | . | -1.0
C(=N/N1CCN(c2ccccc2)CC1)/c1ccco1 | . | 3.8 | 1.8 | -0.5 | . | 1.8
COc1cc(CNCc2ccccn2)ccc1OCc1ccccc1Cl | -1.2 | 0.7 | -0.3 | -0.4 | -2.3 | 0.3
COc1ccc(C=O)cc1-c1cc(C(C)=O)c2n(c1=O)CCC2 | . | -0.9 | -0.3 | 1.3* | . | 0.9
COc1ccc2nc(NC(=O)CN3CCOCC3)sc2c1 | 0.7 | 0.6 | 0.1 | -0.8 | 7.8 | 11.4*
COc1cc2c(cc1OC)CN(C(=O)C1CCCN(C(=O)c3ccc(Cl)cc3)C1)CC2 (centres undefined) | -0.1 | -1.2 | 0.3 | -1.6 | . | -1.7
O=C(c1cc(C(=O)c2ccco2)cc(C(=O)c2ccco2)c1)c1ccco1 | 2.3 | -2.4 | -0.3 | -1.5 | 10.7* | 5.1
CC(C)(C)Nc1nc2cc([N+](=O)[O-])ccc2o1 | -0.5 | 0.4 | 0.3 | -1.0 | -2.3 | 0.0
O=C(c1cccs1)N1CCn2c1nc1ccccc12 | 1.7 | 5.2 | 4.3* | -0.6 | 1.1 | 6.8
SMILES | DAX1 inh-1 | hcDAF-12 act | DAX1 inh-2 | ssDAF-12 act | Wee1 stabilizer | hgDAF-12 ag
O=C(CCN1C(=O)c2cccc3cccc(c23)C1=O)N1CCOCC1 | 1.5 | 3.4 | 2.2 | -0.5 | -0.9 | 12.8*
O=C(N/N=C/c1cccs1)c1n[nH]c2c1CCCC2 | -5.8 | 5.9* | 0.0 | -0.4 | -0.2 | 8.9
c1ccc2oc(SCc3cn4ccccc4n3)nc2c1 | 2.4 | 5.9* | 3.7* | -1.1 | -2.0 | 9.5
O=C(NCCc1ccccc1)OCc1cn(Cc2cccc(C(F)(F)F)c2)nn1 | . | -2.1 | 0.7 | -1.4 | . | -5.0
Cc1ccc2c(c1)c(-c1csc(N)n1)c(C)n2C | 0.1 | 2.9 | 0.4 | 1.6* | . | 1.8
Cc1cccc(NC(=O)c2cccc([N+](=O)[O-])c2O)c1C | 2.7 | 3.4 | 4.1* | -0.2 | . | 12.8*
O=C(Nc1c[nH]c(=O)[nH]c1=O)c1ccccc1Br | 6.4* | 0.4 | 0.0 | -0.5 | . | -0.7
COC(=O)c1ccc(N=NNc2ccccc2)cc1 | 2.9 | 3.9 | 4.1* | 0.1 | 6.0 | 10.7*
O=C(Oc1ccc2ccc(O)cc2c1)C1CCCCC1 | . | -1.1 | 0.6 | -0.9 | -2.0 | 8.6
Cc1cc(NC(=O)c2cc(C)on2)no1 | -0.3 | 3.3 | -0.6 | -0.2 | -1.9 | 0.3
CCOC(=O)Cn1nnnc1C(C(C)C)N(Cc1cccs1)Cc1cc2cc(C)ccc2[nH]c1=O (centres undefined) | 4.3* | -0.4 | -0.6 | -1.6 | -0.3 | -1.1
Cn1c(C(C#N)C(=O)Cc2cccc3ccccc23)nc2ccccc21 (centres undefined) | 0.0 | -0.2 | 0.5 | -0.9 | 5.8 | 0.6
COc1ccc(Cn2cc(CN3[C@@H](CC(C)C)COc4ccc(Cl)cc4S3(=O)=O)nn2)cc1 | . | -1.2 | -0.2 | -0.8 | . | -1.6
CCOC(=O)C1CCCN(c2nc3ccccc3nc2NS(=O)(=O)c2ccc(C)cc2)C1 (centres undefined) | 0.8 | -0.5 | 0.8 | -1.4 | . | -1.2
C[C@@H]1CN([C@H](C)CO)C(=O)c2cc(NC(=O)Cc3cn(C)c4ccccc34)ccc2O[C@H]1CN(C)C(=O)Nc1ccc2c(c1)OCO2 | -0.4 | 6.2* | 0.3 | -0.6 | . | 3.0
COc1ccc(Nc2nnc(SCC(=O)N3CCCC3)s2)cc1 | 0.2 | -1.6 | -0.4 | -1.4 | -2.0 | 0.0
Cc1c(C=Nc2ccc(S(=O)(=O)N(C)C)cc2)c(O)[nH]c(=O)c1C#N | -0.5 | -1.1 | -0.2 | -1.9 | . | -0.8
Cc1ccc(NC(=O)c2nnn(-c3ccc4c(c3)OCCO4)c2N)cc1 | 1.5 | -0.1 | 0.5 | -0.5 | . | 7.8
Cn1c(/C(C#N)=C(\O)c2ccc(Br)s2)nc2ccccc21 | 0.4 | 5.3 | 0.0 | 1.0* | . | 2.5
Nc1c(-c2ccc(Cl)cc2)cnc2ncnn12 | -0.3 | -0.3 | 0.0 | -1.6 | -1.0 | -0.7
CCn1c2ccc(CC(=O)O)cc2c2cc(CC(=O)O)ccc21 | -0.5 | -0.2 | -0.8 | -1.2 | 3.1 | -0.6
O=C(CSc1nnc(NC(=O)c2ccc3c(c2)OCO3)s1)NCc1ccco1 | -2.3 | 5.9* | 2.3 | -0.3 | 0.1 | 12.7*
CC(CN1CCOCC1)OC(=O)c1ccc2c(c1)OCCO2 (centres undefined) | 1.6 | 4.2 | 1.0 | -0.2 | -0.5 | 10.7*
COc1ccc(C)cc1S(=O)(=O)N(C)CC(=O)N1CCCC1 | 4.8* | -2.1 | -0.3 | -1.2 | . | -3.1
NC(=O)c1ccccc1NC(=O)/C=C/c1cccc(Cl)c1 | 0.6 | 2.4 | 0.8 | -1.1 | -2.3 | 7.6
